From paper PMC7862700, “An all-to-all approach to the identification of sequence-specific readers for epigenetic DNA modifications on cytosine”

Experiments:
Assay in all cases: DAPPL (digital affinity profiling via proximity ligation, sequencing); 10 mM Tris-HCl pH 7.5, 50 mM NaCl, 1 mM DTT, 4% glycerol, room temperature, 30 min; GST-TFs on glutathione beads, 16-mer random dsDNA library, 0.1% formaldehyde crosslink after washing; high values mean tight binding
Settings in all cases: protein: recombinant; tags: N-terminal GST; dsDNA, one strand shown
FLI1 = target: T1, FLI1 (Homo sapiens, UniProt Q01543 1-452)
T1 sequence: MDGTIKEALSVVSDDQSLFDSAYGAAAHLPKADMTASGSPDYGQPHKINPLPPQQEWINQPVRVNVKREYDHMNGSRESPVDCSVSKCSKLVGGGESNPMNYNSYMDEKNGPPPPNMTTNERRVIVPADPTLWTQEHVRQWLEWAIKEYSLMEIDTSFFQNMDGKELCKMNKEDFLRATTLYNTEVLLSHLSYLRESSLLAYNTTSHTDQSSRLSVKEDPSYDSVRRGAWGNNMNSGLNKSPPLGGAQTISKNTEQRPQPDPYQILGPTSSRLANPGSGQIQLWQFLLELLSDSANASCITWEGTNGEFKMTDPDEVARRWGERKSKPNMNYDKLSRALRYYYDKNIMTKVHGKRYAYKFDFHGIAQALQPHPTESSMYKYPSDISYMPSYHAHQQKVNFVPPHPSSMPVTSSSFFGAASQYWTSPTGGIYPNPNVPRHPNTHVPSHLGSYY
Summary of the method: (§1)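 Sequencing on an Illumina NextSeq500 followed washing, crosslinking with 0.1% formaldehyde, proximity ligation (BsaI/T4 ligase, 1 h, 37 °C) and PCR amplification of pools that had been incubated for 30 min at room temperature with 200 nmole of a random double-stranded 16-mer DNA library in Tris/NaCl/DTT/glycerol buffer. Each pool held DNA-barcoded human transcription factors, expressed in yeast as GST fusions and captured on glutathione beads, plus a tag-only sample. Binding signal is a hexamer's read frequency for a factor divided by its frequency in the tag-only sample.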

ELK1 = target: T2, ELK1 (Homo sapiens, UniProt P19419 1-428)
T2 sequence: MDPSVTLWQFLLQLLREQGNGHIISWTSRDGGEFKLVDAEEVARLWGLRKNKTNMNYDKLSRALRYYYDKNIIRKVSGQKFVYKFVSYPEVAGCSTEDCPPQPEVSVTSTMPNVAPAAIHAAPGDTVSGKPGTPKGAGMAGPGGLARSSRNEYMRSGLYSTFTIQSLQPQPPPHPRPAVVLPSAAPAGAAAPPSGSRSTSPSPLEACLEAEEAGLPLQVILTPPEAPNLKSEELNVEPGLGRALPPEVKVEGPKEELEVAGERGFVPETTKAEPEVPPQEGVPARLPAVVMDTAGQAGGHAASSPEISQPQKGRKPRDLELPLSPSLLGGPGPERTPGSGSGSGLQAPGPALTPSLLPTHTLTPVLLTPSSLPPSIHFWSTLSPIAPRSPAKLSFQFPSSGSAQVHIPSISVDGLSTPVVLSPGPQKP
Summary of the method: as §1

GABPA = target: T3, GABPA (Homo sapiens, UniProt Q06546 1-454)
T3 sequence: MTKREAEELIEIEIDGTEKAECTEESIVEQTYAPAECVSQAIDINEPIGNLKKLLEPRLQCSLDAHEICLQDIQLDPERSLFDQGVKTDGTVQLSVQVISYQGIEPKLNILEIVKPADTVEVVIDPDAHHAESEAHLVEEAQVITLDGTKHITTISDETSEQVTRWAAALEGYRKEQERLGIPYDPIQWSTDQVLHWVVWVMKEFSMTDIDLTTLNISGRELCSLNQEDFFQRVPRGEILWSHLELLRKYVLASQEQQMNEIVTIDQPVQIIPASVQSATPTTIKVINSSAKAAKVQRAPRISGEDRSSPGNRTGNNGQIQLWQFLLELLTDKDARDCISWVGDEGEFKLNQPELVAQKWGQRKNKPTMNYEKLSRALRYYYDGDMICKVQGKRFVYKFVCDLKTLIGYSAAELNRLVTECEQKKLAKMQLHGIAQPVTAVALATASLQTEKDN
Summary of the method: as §1

ERG = target: T4, ERG (Homo sapiens, UniProt P11308 1-479)
T4 sequence: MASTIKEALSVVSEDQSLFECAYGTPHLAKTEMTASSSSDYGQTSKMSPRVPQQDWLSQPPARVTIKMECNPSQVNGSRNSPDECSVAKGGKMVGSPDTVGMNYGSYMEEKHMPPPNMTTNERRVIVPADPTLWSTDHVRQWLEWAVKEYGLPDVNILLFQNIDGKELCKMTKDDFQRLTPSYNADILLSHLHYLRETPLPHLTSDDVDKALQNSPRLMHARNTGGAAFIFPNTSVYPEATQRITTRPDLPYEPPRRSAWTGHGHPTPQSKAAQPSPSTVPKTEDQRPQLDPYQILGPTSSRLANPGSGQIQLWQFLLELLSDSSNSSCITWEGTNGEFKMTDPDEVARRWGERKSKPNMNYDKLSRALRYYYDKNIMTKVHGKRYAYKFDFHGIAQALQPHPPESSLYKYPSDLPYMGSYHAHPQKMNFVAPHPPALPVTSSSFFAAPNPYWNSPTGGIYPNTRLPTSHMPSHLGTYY
Summary of the method: as §1

ELF1 = ELF1 (Homo sapiens, UniProt P32519 1-619)
Sequence of ELF1 (P32519 whole entry): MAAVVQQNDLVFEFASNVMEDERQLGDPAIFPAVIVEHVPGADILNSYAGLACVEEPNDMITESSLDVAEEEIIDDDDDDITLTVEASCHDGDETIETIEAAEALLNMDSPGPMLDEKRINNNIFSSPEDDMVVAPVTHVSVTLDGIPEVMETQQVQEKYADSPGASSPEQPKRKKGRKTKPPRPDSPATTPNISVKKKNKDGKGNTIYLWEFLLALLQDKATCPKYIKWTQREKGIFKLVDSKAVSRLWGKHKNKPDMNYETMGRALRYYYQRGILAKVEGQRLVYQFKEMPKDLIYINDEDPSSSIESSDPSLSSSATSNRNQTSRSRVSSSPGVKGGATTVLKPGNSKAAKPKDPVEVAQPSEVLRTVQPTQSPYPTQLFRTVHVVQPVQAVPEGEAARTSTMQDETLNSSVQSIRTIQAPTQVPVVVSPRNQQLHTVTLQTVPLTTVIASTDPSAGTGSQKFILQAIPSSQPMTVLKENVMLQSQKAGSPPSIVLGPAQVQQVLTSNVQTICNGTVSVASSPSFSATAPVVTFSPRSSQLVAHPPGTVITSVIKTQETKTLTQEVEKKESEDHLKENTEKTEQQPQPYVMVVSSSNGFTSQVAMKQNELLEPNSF
Summary of the method: as §1

EHF = target: T5, EHF (Homo sapiens, UniProt Q9NZC4 1-300)
T5 sequence: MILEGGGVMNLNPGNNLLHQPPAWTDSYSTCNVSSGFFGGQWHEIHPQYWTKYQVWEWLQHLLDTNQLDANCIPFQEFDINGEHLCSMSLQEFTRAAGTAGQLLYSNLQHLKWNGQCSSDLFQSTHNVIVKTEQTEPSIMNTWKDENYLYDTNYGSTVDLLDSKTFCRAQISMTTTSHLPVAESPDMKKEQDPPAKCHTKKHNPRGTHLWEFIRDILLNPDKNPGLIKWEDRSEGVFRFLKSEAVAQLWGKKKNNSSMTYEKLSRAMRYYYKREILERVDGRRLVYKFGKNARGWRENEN
Summary of the method: as §1

SPI1 = SPI1 (Homo sapiens, UniProt P17947 1-270)
Summary of the method: as §1

SPIB = SPIB (Homo sapiens, UniProt Q01892 1-262)
Sequence of SPIB (Q01892 whole entry): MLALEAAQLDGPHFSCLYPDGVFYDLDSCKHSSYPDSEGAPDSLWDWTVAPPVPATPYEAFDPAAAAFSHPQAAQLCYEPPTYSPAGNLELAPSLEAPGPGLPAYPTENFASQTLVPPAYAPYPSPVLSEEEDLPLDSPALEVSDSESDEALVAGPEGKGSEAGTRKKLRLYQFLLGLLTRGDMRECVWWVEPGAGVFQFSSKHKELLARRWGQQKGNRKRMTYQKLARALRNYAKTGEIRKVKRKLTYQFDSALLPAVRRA
Summary of the method: as §1

ELK3 = target: T6, ELK3 (Homo sapiens, UniProt P41970 1-407)
T6 sequence: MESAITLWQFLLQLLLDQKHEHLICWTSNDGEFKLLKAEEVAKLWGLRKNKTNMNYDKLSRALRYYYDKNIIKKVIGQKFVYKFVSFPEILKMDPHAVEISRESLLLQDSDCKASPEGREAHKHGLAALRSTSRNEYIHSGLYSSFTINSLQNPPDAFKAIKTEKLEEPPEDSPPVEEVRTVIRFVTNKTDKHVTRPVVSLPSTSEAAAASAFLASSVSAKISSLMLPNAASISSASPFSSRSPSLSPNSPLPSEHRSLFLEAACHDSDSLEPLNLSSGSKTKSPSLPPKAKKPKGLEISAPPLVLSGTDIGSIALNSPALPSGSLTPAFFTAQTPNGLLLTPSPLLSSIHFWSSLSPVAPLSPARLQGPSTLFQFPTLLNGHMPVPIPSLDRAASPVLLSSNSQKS
Summary of the method: as §1

FEV = target: T7, FEV (Homo sapiens, UniProt Q99581 1-238)
T7 sequence: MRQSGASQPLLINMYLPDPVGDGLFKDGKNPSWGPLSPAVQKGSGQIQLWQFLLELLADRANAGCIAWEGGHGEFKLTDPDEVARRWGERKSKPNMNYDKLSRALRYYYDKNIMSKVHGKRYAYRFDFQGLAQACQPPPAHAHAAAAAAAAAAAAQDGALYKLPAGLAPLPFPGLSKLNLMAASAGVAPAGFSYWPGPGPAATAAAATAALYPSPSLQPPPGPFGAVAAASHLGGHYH
Summary of the method: as §1

ACCACG
binding signal (FLI1): 1.14 fold enrichment (6-mer frequency, TF over GST control)
binding signal (ELK1): 1.16 fold enrichment (6-mer frequency, TF over GST control)
binding signal (GABPA): 1.09 fold enrichment (6-mer frequency, TF over GST control)
binding signal (ERG): 1.06 fold enrichment (6-mer frequency, TF over GST control)
binding signal (ELF1): 1.18 fold enrichment (6-mer frequency, TF over GST control)
binding signal (EHF): 1.04 fold enrichment (6-mer frequency, TF over GST control)
binding signal (SPI1): 1.01 fold enrichment (6-mer frequency, TF over GST control)
binding signal (SPIB): 1.04 fold enrichment (6-mer frequency, TF over GST control)
binding signal (ELK3): 1.08 fold enrichment (6-mer frequency, TF over GST control)
binding signal (FEV): 1.05 fold enrichment (6-mer frequency, TF over GST control)
